# An excerpt weighted towards active compounds, which were near 6.3% of everything screened.
# NADH coupling = inhibition of NAD/NADH coupling enzymes, library profiling; coupled PK/LDH NADH assays, four targets; IC50, µM (series often up to 10 µM), without a hit: at the top dose inhibition; 0.02% of 65,000 active; AID 774;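 active means single-dose screening hits from any of four coupled enzyme assays that gave an IC50 when retested across doses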;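 further: the DPM-DC format reads NADH fluorescence rather than 340 nm absorbance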
# Autofluor 339 = intrinsic fluorescence of library compounds, ex339/em460 – biochemical, MLSMR library, data from DPM-DC assay, artefact control, profiling panel; compound autofluorescence, ex339/em460 nm, NADH buffer; active compounds read high; 1 = no-compound wells, NADH background; fluorescence fold increase at 10 µM; 5.5% of 65,000 active; AID 709;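 active means at 10 µM, mean starting fluorescence two-fold or more over control wells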;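 further: signal is the first read of a kinetic run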
# A340 absorber = absorbance at 340 nm. AID 708. fold change at 10 µM. 65,000 tested, under 10 active. compound absorbance at 340 nm, fold over control;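 active means at 10 µM dose, initial 340 nm absorbance at least 2 fold that of control wells; inactive means change under 2 fold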;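 further: initial absorbance extrapolated from kinetic A340 decline of NADH oxidation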
# DPM-DC inhibit = blocks S. pneumoniae diphosphomevalonate decarboxylase; purified DPM-DC, PK/LDH coupled NADH fluorescence; 0.49% of 65,000 active; calls only at 10 µM;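 active means the 320 compounds with the highest percent inhibition in the single-dose primary screen, excluding strongly autofluorescent ones, cut at about 32% in these data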;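 further: kinetic rate of NADH fluorescence loss reporting ADP formed by the decarboxylase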
# PMK inhibit = S. pneumoniae PMK inhibition | purified PMK, PK/LDH-coupled NADH absorbance 340 nm | inhibition, % at 10 µM | 0.49% of 65,000 active;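 active means top-ranked compounds by inhibition in the single 10 µM screen, taking a fixed number of the strongest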;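 further: 0% = full reaction with DMSO carrier and 100% = background rate without enzyme reaction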
# MK inhibit = inhibitors of Streptococcus pneumoniae mevalonate kinase | AID 555 | 0.48% of 65,000 active | purified MK, PK/LDH-coupled NADH absorbance 340 nm | inhibition, % at 10 µM;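 active means ranked among the strongest by inhibition in the single 10 µM screen, a fixed top-ranked set picked for dose follow-up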
# Active calls of the source: *; i = inactive; . = no result given; + = active, no number.
SMILES,NADH coupling,Autofluor 339,A340 absorber,DPM-DC inhibit,PMK inhibit,MK inhibit
COc1cc2nc(-c3cccs3)oc(=O)c2cc1OC,10.0%,1.18,1.27,i,3.0,11.0
CCCCN(C)C(=O)c1c[nH]c2ccc(S(=O)(=O)N3CCOCC3)cc2c1=O,4.0%,2.17*,1.05,.,8.0,0.0
Clc1ccc(-c2nn3c(Cn4cnc5ccccc54)nnc3s2)c(Cl)c1,4.0%,1.1,1.03,i,9.0,3.0
CCCC(=O)Nc1ccc2oc(-c3ccc(OC)c(Br)c3)nc2c1,9.0%,3.67*,1.03,.,11.0,7.0
Cc1nn(Cc2ccccc2)c2c1C(c1ccncc1)C(C#N)=C(N)O2 (stereo not drawn),4.0%,1.05,0.98,i,31.0*,8.0
COc1ccc(C(c2nnnn2Cc2ccc(F)cc2)N2CCN(c3ccccc3)CC2)cc1 (stereo not drawn),8.0%,1.08,0.97,i,15.0,8.0
Cc1cc(N2CCOCC2)nc2ccc(NC(=O)CCC(=O)N3CCCCC3)cc12,7.0%,4.7*,1.04,.,11.0,2.0
CCc1cc(/C(Cc2ccc3ccccc3n2)=N\O)c(O)cc1O,20.0%,0.48,1.06,+,5.0,0.0
Cc1cccc(-n2c(N)c(C(=O)NCCN3CCOCC3)c3nc4ccccc4nc32)c1,5.0%,5.07*,1.09,.,10.0,0.0
c1ccc2c(c1)oc1c(NCCCn3ccnc3)ncnc12,2.0%,1.09,1.05,i,4.0,2.0
COc1ccc(C2CC(=O)C(C=NCCN3CCN(C(C)=O)CC3)=C(O)C2)cc1OC (stereo not drawn),6.0%,1.11,1.04,i,13.0,6.0
CCOC(=O)C1CCCN(C(=O)c2cnn3c(C(F)F)cc(-c4ccc(C)cc4)nc23)C1 (stereo not drawn),8.0%,2.31*,1.09,i,4.0,6.0
N=c1c2c(-c3ccccc3)c(-c3ccccc3)oc2ncn1CCCN1CCOCC1,11.0%,1.46,1.08,i,12.0,12.0
CCC(CC)C(=O)Nc1c2cnn(-c3ccccc3)c2nc(=O)n1-c1ccccc1,8.0%,2.19*,1.04,i,3.0,4.0
COc1cc(C2C(C#N)=C(N)Oc3cc(C)n(Cc4ccccn4)c(=O)c32)cc2c1OCO2 (stereo not drawn),4.0%,1.11,1.01,i,7.0,5.0
c1coc(C2Nc3cccc4cccc(c34)N2)c1,12.0%,3.83*,1.08,.,12.0,12.0
Cc1ccc(-c2cc(C(=O)NC3=NCCS3)c3cc(Br)ccc3n2)o1,20.0%,1.14,1.1,i,5.0,26.0
c1cncc(C(c2nnnn2C2CCCC2)N2CCCC2)c1 (stereo not drawn),8.0%,1.09,1.02,i,25.0*,0.0
CCOC(=O)CC(=O)CSc1nc2c(cc1C#N)CCCCCC2,2.0%,2.37*,1.04,.,3.0,0.0
CCN(CCO)Cc1cc(=O)oc2c(C)c(C)ccc12,1.0%,1.18,1.08,i,0.0,4.0
CNC(=O)c1cc2cc(Cl)cc(OC)c2oc1=O,2.0%,1.43,1.03,i,4.0,3.0
CCCCN(C)C(=O)CCC(=O)Nc1ccc2nc(N3CCOCC3)cc(C)c2c1,10.0%,4.75*,1.05,.,12.0,7.0
O=c1[nH]c2cc3c(cc2cc1C(c1nnnn1C1CCCCC1)N1CCSCC1)OCCO3 (stereo not drawn),3.0%,2.43*,1.03,i,17.0,0.0
O=C(NC1CCCC1)C1CC(=O)N(C2CCCCCCC2)C1 (stereo not drawn),5.0%,0.99,1.02,i,11.0,3.0
Cc1cccn2c(=O)c3cc(C(=O)NCC4CCCO4)n(C)c3nc12 (stereo not drawn),9.0%,5*,1.1,.,11.0,7.0
SMILES,NADH coupling,Autofluor 339,A340 absorber,DPM-DC inhibit,PMK inhibit,MK inhibit
CCCC(=O)Nc1ccc(N2CCN(C(=O)CCC)CC2)cc1,14.0%,1.09,1.01,+,11.0,0.0
O=S(=O)(NCCCN1CCN(c2ccccc2F)CC1)c1cccc2cccnc12,1.0%,1.02,1,i,2.0,0.0
O=C(O)CCn1c(-c2ccccc2)cc2c1CCCC2=O,3.0%,1.05,1.06,i,7.0,3.0
Cc1csc(NC(=O)c2sc3nc(-c4cccs4)ccc3c2N)n1,2.0%,2.39*,1.06,.,0.0,1.0
CC1CCN(C(=O)CSc2ccc3nnc(-c4ccc(F)cc4)n3n2)CC1,5.0%,2.26*,1.01,i,12.0,1.0
Cc1nn(Cc2ccccc2)c2c1C(c1ccco1)C(C#N)=C(N)O2 (stereo not drawn),8.0%,1.03,1.1,i,9.0,15.0
COc1ccc(-c2ccc(-c3nnc(-c4ccncc4)o3)cc2)cc1,9.0%,2.35*,1.01,+,15.0,12.0
O=C(COC(=O)COc1ccc(Nc2ccccc2)cc1)NCc1ccco1,6.0%,1.01,0.98,i,12.0,7.0
Cc1cccc(NC(=O)c2cc(N3CCOCC3)nc3ccccc23)c1,4.0%,1.86,1.03,i,2.0,10.0
COC(=O)c1c(NC(=O)c2ccco2)sc(C(=O)Nc2ccc(F)cc2)c1C,4.0%,3.89*,1.09,.,0.0,7.0
COc1cc(-c2nnc(-c3cccs3)o2)cc(OC)c1OC,13.0%,2.51*,1.03,i,14.0,0.0
O=S(=O)(c1ccc(-c2cn3ccccc3n2)cc1)N1CCOCC1,5.0%,2.23*,1.11,.,0.0,10.0
CCN(CC)CCCNC(=O)c1ccccc1C,4.0%,1.16,1.05,i,6.0,7.0
CN(C(=O)c1ccccn1)c1nnc(-c2ccncc2)s1,4.0%,2.26*,0.98,.,9.0,11.0
Cc1cc(-c2nc3ncccc3o2)ccc1NC(=O)CC(C)C,3.0%,2.2*,1.1,.,2.0,4.0
CC(Oc1ccc(Cl)cc1Cl)C(=O)Nc1ncccn1 (stereo not drawn),2.0%,1.05,1,i,4.0,8.0
COc1cccc2[nH]c3c(=O)n(CCN(C)C)cnc3c12,15.0%,3.76*,1.04,.,16.0,13.0
CC(=O)Nc1ccc(NS(=O)(=O)Cc2ccccc2)cc1,1.0%,1.1,1.05,i,4.0,0.0
CCOC(=O)c1cc(C#N)c(SCC(=O)c2cc(C#N)c(SC)nc2C)[nH]c1=O,12.0%,2.04*,1.2,.,16.0,8.0
COc1ccc(-c2nnc(NC(=O)c3ccc(S(=O)(=O)N4CCc5ccccc5C4)cc3)o2)cc1,9.0%,3.09*,1.15,i,3.0,0.0
CCOc1cc(NC(=O)C2CC2)c(OCC)cc1NC(=O)c1cccnc1,0.0%,1.09,1.04,i,0.0,0.0
CN(C)c1ccc(C2C=C(c3ccc(Cl)cc3OC(F)F)Nc3ncnn32)cc1 (stereo not drawn),10.0%,1.55,1.01,i,8.0,8.0
O=c1c2cc(Cl)ccc2[nH]c(=S)n1Cc1ccco1,3.0%,1,0.99,i,8.0,9.0
Brc1ccccc1-c1nnc2sc(Cc3ccccc3)nn12,6.0%,1.15,1.04,i,6.0,4.0
CCCC(=O)Nc1ccc2oc(-c3cccnc3)nc2c1,3.0%,2.8*,1.02,.,20.0,0.0
Cc1oc2c(C)c3oc(=O)c4c(c3cc2c1C)CCCC4,5.0%,1.53,1.05,i,2.0,5.0
